Measured values as given in the supplement of paper PMC10849652.
Targets with a hit are over-represented here; the source holds about 7,900 in all. About 0.6% of all pairs of compound and target were hits.

Compound: CNCc1ccc(-c2[nH]c3cc(F)cc4c3c2CCNC4=O)cc1 [rucaparib]
Test: log2 fold change, soluble protein after heating vs DMSO (PISA); higher = thermal stabilisation; K562 cells, 10 uM, 30 min; active = over 0.2 and 3.5 SD of the protein, either way, in both replicates (recomputed)
Outline: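 K562 cells (2×10^6 cells/mL) were treated with 10 μM compound for 30 min, and aliquots were heated for 3 min over 48°C-58°C. Pooled aliquots were extracted in PBS with 0.5% NP-40 at 4°C, and the supernatant after 21,000xg for 90 min was measured by TMTpro 16plex LC-MS/MS with channel sums equalised. Reported thermal stability, relative to control samples and from duplicates, is a log2 fold change.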

Chain of UniProt P55209 (P55209 whole entry, looked up): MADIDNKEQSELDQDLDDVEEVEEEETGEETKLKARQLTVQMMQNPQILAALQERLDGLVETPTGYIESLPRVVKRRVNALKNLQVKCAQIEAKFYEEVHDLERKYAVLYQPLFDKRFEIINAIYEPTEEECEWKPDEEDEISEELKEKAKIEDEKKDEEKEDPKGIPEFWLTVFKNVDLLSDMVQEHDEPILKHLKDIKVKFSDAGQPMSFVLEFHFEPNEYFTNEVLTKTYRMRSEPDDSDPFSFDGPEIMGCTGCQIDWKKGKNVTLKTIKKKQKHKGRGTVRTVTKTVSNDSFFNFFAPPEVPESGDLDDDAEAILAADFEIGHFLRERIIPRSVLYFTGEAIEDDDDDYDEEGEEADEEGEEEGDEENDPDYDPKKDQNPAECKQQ
Chain of UniProt Q9Y2I1 (Q9Y2I1 whole entry, looked up): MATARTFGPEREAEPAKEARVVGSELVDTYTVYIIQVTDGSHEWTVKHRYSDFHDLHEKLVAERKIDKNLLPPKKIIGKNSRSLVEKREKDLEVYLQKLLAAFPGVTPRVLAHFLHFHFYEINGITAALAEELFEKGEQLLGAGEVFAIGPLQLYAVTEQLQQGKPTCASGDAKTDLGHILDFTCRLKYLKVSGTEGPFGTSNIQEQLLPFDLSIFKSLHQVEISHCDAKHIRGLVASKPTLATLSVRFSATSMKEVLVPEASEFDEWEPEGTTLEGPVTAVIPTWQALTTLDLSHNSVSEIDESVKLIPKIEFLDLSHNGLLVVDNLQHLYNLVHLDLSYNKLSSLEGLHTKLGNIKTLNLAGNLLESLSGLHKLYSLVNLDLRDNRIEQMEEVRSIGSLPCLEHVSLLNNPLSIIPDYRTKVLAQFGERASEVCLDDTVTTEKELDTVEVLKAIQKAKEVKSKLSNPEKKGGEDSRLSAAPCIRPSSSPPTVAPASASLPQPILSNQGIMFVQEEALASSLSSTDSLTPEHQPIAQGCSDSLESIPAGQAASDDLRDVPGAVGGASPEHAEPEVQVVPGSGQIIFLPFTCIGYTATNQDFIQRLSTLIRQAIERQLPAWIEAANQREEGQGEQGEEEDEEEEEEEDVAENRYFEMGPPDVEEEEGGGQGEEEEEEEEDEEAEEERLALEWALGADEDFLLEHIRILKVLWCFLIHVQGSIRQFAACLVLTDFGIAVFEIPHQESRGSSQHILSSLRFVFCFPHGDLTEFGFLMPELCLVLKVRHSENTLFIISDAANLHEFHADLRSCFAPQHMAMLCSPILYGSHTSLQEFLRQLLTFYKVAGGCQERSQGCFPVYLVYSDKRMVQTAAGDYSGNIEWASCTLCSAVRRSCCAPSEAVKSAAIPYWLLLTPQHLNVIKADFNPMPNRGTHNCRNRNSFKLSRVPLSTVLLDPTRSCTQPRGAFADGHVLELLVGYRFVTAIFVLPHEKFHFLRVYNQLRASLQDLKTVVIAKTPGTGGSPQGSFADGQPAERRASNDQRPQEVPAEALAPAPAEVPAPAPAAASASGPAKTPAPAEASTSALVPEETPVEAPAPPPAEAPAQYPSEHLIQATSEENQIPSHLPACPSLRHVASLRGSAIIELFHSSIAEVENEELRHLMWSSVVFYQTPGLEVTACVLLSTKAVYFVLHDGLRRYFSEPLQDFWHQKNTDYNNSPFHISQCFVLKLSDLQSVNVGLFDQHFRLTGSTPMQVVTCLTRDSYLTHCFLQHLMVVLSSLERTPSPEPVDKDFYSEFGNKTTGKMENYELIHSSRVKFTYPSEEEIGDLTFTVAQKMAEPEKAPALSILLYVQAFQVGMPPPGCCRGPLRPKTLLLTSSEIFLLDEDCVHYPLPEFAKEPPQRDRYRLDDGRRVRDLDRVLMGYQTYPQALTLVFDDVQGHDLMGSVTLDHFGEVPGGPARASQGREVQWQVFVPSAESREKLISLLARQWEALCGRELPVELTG
Chain of UniProt P49757 (P49757 whole entry, looked up): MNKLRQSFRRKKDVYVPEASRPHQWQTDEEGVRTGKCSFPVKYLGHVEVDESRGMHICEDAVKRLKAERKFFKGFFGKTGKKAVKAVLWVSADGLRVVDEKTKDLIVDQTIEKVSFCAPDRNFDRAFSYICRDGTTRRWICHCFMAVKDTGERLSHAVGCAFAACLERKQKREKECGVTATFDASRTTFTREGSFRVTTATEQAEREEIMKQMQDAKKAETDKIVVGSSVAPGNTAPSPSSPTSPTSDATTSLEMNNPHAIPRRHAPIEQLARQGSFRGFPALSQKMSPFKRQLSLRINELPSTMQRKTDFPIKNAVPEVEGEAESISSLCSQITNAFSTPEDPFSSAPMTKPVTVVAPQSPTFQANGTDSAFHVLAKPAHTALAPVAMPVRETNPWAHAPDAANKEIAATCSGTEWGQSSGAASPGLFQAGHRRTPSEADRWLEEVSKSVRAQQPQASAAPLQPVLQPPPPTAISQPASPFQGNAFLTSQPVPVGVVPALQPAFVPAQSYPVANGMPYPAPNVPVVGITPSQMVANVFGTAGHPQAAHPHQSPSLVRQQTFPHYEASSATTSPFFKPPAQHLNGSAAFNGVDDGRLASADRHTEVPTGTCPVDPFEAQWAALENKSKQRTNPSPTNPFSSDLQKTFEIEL
Chain of UniProt Q8WVJ2 (Q8WVJ2 whole entry, looked up): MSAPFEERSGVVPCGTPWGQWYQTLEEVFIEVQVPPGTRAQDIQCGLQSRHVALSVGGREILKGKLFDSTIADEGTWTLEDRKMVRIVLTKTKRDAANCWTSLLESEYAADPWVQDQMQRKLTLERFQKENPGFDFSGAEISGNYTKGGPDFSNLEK
Chain of UniProt Q9BUK6 (Q9BUK6 whole entry, looked up): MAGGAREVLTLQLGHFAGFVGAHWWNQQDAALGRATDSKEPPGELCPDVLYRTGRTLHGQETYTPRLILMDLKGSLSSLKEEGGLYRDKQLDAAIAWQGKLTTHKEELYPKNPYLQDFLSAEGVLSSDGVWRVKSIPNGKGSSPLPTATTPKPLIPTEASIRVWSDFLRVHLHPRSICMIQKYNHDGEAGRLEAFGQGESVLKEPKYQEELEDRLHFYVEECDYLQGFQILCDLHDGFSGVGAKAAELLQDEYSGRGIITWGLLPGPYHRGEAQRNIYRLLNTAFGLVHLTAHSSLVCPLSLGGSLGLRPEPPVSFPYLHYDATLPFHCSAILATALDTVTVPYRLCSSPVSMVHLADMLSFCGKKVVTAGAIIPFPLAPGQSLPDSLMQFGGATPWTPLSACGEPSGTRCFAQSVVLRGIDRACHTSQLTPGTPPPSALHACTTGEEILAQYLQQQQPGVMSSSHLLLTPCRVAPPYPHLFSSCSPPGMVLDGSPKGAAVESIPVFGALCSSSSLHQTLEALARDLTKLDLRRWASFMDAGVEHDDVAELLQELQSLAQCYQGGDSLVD
Chain of UniProt Q8NCE2 (Q8NCE2 whole entry, looked up): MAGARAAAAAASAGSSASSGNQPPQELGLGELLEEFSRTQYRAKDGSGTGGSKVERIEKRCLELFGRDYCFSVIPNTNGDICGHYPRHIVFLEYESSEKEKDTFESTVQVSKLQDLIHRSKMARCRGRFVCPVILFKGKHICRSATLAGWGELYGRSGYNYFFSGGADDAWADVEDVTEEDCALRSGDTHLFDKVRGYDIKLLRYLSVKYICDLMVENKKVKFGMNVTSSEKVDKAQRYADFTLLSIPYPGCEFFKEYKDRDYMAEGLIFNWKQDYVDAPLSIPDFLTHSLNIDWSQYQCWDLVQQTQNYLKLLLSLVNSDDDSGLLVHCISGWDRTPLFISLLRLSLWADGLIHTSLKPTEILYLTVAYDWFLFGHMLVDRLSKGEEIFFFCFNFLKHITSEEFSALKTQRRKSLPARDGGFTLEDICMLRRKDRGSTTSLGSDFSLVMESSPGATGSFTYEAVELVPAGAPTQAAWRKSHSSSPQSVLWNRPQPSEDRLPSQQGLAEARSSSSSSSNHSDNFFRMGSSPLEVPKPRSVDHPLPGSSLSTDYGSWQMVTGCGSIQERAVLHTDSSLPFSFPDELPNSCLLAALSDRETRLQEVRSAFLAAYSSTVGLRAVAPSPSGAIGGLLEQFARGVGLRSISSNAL
Chain of UniProt Q9BW27 (Q9BW27 whole entry, looked up): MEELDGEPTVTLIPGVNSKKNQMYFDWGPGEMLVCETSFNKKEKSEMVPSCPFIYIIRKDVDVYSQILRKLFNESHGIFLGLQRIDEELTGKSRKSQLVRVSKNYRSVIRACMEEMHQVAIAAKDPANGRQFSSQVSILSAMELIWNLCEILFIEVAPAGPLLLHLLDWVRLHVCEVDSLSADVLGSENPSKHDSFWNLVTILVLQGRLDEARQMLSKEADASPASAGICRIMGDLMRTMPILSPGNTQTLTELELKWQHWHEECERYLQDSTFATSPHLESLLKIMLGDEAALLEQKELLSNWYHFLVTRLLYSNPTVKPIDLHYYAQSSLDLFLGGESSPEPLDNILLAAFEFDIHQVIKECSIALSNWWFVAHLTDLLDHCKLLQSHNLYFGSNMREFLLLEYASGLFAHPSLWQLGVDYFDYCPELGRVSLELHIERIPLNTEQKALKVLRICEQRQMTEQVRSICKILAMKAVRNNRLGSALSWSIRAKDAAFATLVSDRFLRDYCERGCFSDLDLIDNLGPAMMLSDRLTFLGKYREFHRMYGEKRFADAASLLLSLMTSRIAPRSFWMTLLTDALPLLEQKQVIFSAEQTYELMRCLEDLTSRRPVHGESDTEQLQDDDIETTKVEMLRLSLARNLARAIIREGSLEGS
Chain of UniProt Q13952 (Q13952 whole entry, looked up): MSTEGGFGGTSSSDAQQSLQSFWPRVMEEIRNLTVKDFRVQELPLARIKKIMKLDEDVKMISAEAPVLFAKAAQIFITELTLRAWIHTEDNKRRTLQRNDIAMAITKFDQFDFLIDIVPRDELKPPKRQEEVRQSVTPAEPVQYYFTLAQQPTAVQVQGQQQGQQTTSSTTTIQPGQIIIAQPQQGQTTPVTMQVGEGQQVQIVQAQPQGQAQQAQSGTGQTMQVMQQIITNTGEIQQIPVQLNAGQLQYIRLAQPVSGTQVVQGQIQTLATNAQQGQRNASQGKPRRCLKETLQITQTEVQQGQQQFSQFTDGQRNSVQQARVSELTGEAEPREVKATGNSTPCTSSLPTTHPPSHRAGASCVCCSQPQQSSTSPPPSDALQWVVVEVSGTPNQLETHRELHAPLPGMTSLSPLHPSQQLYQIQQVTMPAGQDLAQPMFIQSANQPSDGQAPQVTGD

Q: For NUDCD2 (UniProt Q8WVJ2), which log2 fold change is on record?
A: -0.053 (inactive)

Q: With NA, A0A096LPI6 as the target, how does the log2 fold change read?
A: 0.007 (inactive)

Q: NAP1L1 (UniProt P55209) was tested. Which log2 fold change did it give?
A: 0.039 (inactive)

Q: NCL (UniProt P19338) was tested. Which log2 fold change did it give?
A: 0.387 (inactive)

Q: For NUP107 (UniProt P57740), which log2 fold change is on record?
A: 0.041 (inactive)

Q: How did the log2 fold change turn out when MRPL46 (UniProt Q9H2W6) was run?
A: 0.058 (inactive)

Q: Which log2 fold change does the source give for MRPS22 (UniProt P82650) here?
A: 0.143 (inactive)

Q: How did the log2 fold change turn out when MSTO1 (UniProt Q9BUK6) was run?
A: -0.029 (inactive)

Q: For NOL11 (UniProt Q9H8H0), which log2 fold change is on record?
A: 0.071 (inactive)

Q: How did the log2 fold change turn out when NFYC (UniProt Q13952) was run?
A: -0.041 (inactive)

Q: With MTMR14 (UniProt Q8NCE2) as the target, how does the log2 fold change read?
A: -0.017 (inactive)

Q: With NISCH (UniProt Q9Y2I1) as the target, how does the log2 fold change read?
A: -0.041 (inactive)

Q: NAPG (UniProt Q99747) was tested. Which log2 fold change did it give?
A: 0.044 (inactive)

Q: NDUFA4 (UniProt O00483) was tested. Which log2 fold change did it give?
A: -0.106 (inactive)

Q: For NUMB (UniProt P49757), which log2 fold change is on record?
A: 0.01 (inactive)

Q: How did the log2 fold change turn out when MRPS18B (UniProt Q9Y676) was run?
A: 0.065 (inactive)

Q: How did the log2 fold change turn out when NUP85 (UniProt Q9BW27) was run?
A: -0.047 (inactive)

Q: Which log2 fold change does the source give for MTHFD1 (UniProt P11586) here?
A: -0.032 (inactive)

Q: How did the log2 fold change turn out when NOSIP (UniProt Q9Y314) was run?
A: 0.003 (inactive)

Q: With NECTIN2 (UniProt Q92692) as the target, how does the log2 fold change read?
A: -0.051 (inactive)

Q: With NUP205 (UniProt Q92621) as the target, how does the log2 fold change read?
A: -0.065 (inactive)

Q: How did the log2 fold change turn out when NFATC2IP (UniProt Q8NCF5) was run?
A: 0 (inactive)

Q: NRF1 isoform 4 (UniProt Q16656) was tested. Which log2 fold change did it give?
A: -0.11 (inactive)

Q: For MRPS12 (UniProt O15235), which log2 fold change is on record?
A: 0.299 (inactive)
